# In ChEMBL document CHEMBL1157539, “Thousands of chemical starting points for antimalarial lead identification” (Nature, 2010):
# Experiments:
# Type in all cases: functional
# Plasmodium falciparum [1] = assay: GSK_TCMDC: Inhibition of Plasmodium falciparum 3D7 in whole red blood cells, using parasite LDH activity as an index of growth. Test compounds present at 2uM
# Plasmodium falciparum [2] = assay: GSK_TCMDC: Inhibition of Plasmodium falciparum Dd2 in whole red blood cells, using parasite LDH activity as an index of growth. Test compounds present at 2uM
# HepG2 = assay: GSK_TCMDC: Percent inhibition of human HepG2 cell line. Test compounds present at 10uM.
SMILES,Inhibition (Plasmodium falciparum [1]),Inhibition (Plasmodium falciparum [2]),Inhibition (HepG2)
N#Cc1cccc(NC(=O)C2=C(CCc3ccc4c(c3)OCO4)NC(=O)NC2c2cccc(C#N)c2)c1 (stereo not given),96%,47%,3%
O=C(NC1CCC1)C1CCN(C(c2ccccc2)c2cc(F)cc(F)c2)CC1 (stereo not given),94%,72%,0%
CCCCc1ccc2ncc(C(=O)OCC)c(O)c2c1,95%,96%,3%
CS(=O)(=O)O.CSc1ccc2ccccc2c1CNCCCCCCNCc1c(SC)ccc2ccccc12,99%,74%,83%
CC(C)OC(=O)c1ccc(NC(=O)N[C@@H](Cc2ccc(O)cc2)C(=O)NC2CCC(CCN3C4CCC3c3ccccc34)CC2)cc1.O=C(O)C(F)(F)F (stereo not given in full),95%,67%,3%
Cc1[nH]c(C)c(-c2ccc(-c3cccc(Cl)c3)nc2)c(=O)c1Cl,97%,97%,15%
Cn1c(N)cc(-c2ccc(Br)cc2)c2c(=O)nc(N)nc1-2,80%,57%,5%
COc1ccc(Cn2ccc3c4c(N)nc(N)nc4ccc32)cc1,100%,93%,90%
CSc1cccc(NC(=O)Nc2ccc(I)c(OCCN(C)C)c2)c1,97%,19%,14%
CN(C)C(=O)CN1CCN(c2ncnc(N3CCc4c([nH]c5ccccc45)[C@@H]3c3ccc4c(c3)CCO4)n2)CC1,99%,98%,12%
Cl.O=C(Nc1ccc(C2=NC3CCCCC3N2)cc1)Nc1ccc(C2=NC3CCCCC3N2)cc1 (stereo not given),88%,76%,7%
COc1cccc(Nc2nc(C)cc(NC3CCCC3)n2)c1,100%,79%,41%
COc1ccc(C(=O)O)cc1OCc1ccccc1,99%,0%,0%
CC(C)(C)Nc1cc(C2CC2)nc(-c2ccccn2)n1,88%,75%,0%
COc1ccc(-c2cccc(NC(=O)c3cccc(Cl)c3)c2)cc1CNC(C)C.O=C(O)C(F)(F)F,100%,8%,15%
Cc1c(CNCCCNc2nc3ccccc3[nH]2)[nH]c2cc(Cl)cc(Cl)c12,100%,0%,59%
CCOC(=O)c1cnc2c(OC)cc(OC)c(Cl)c2c1Nc1ccccc1,99%,100%,13%
O=C(O)C(F)(F)F.OCC1CCN(Cc2cccc(-c3ccc(-c4nc5cc(C(F)(F)F)ccc5[nH]4)s3)c2)CC1,99%,90%,0%
OC(CNc1ccnc(Nc2ccc(Cl)cc2)n1)c1ccccc1C(F)(F)F (stereo not given),98%,28%,22%
COc1ccc2ncc(F)c(CCN3CC[C@@H](CNCc4cc(C)c5c(c4)OCCO5)C3)c2n1.Cl,98%,44%,22%
CCCCC(O)c1cc(O)c2c(c1)OC(C)(C)CC2C1=CCN(Cc2ccc3ccccc3c2)CC1 (stereo not given),100%,97%,7%
O=C(/C=C/c1ccc(Cl)c(Cl)c1)NCCCCCN1CCC(c2c[nH]c3ccccc23)CC1,99%,7%,33%
O=C(Nc1ccc(CN2CCOCC2)cc1)c1ccc(-c2cc(Cl)ccc2Cl)o1,100%,13%,5%
O=C(Nc1ccc2c(c1)OCO2)NC1CCN(c2ccnc(Nc3ccc(F)cc3)n2)C1 (stereo not given),100%,89%,5%
Cc1cc(=NN=Cc2ccccc2Cl)c2ccc(F)cc2[nH]1,100%,100%,6%
CO/C(=C\C=C\c1cc2cc(Cl)c(Cl)cc2[nH]1)C(=O)NCCCN1CCN(c2cccc(Cl)c2)CC1,100%,77%,58%
C=C1C(C(=O)OCC)=CN(CC)c2cc(O[C@@H]3CCN(C(=O)OC(C)(C)C)C3)ccc21,97%,94%,13%
CCc1cn(C)c2c(N3CCCC3=O)cc(C(=O)N[C@@H](Cc3ccccc3)[C@H](O)CNCc3cccc(OC)c3)cc12,96%,97%,7%
CC(C)(C)CCOC(=O)N1CCc2c(cc(O)c(O)c2Cl)C(c2ccc(O)cc2)C1 (stereo not given),97%,95%,2%
Cc1cc(F)ccc1C1CCN(CCCCNC(=O)c2ccc(NC(=O)c3ccc(Cl)cc3)cc2)CC1,100%,79%,19%
